Source: PubChem BioAssay
HP1b binding inh: inhibitors of HP1-beta chromodomain binding to methylated histone tails; actives 0.56% (n = 390,000); Potency, µM (doses to about 114 µM), for the others: at the top dose activity change, negative = inhibition, hits mostly inhibitors; AlphaScreen HP1-beta / biotin-H3K9me3 peptide binding; P83916; note: nearly all actives have a fitted effect of over 70% in size
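HP1-beta protein (50 nM final) preincubated 30 min at room temperature with biotinylated H3(1-18)K9me3 peptide (50 nM) in PBS pH 7.4, 0.01% Tween-20, then compound added for 30 min. AlphaScreen streptavidin donor/nickel chelate acceptor beads (10 ug/mL final), 30 min dark, luminescence read.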
BAZ2B inh: inhibitors of human BAZ2B bromodomain; Q9UIF8; AlphaScreen BAZ2B-H3K14Ac peptide displacement; Potency, µM (series often up to 114 µM), for the others: at the highest dose activity change, negative = inhibition, most hits filed as inhibitors; actives 4.4% (n = 360,000); AID 504333; note: % is set by controls: 0 for no effect and ±100 for the full control effect; nearly all actives have a fitted effect of over 60% in size
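In this displacement format the biotinylated H3(5-23) peptide acetylated at Lys14 serves as ligand at 50 nM, with BAZ2B at 50 nM in PBS pH 7.4 containing 0.01% Tween-20. Donor and acceptor beads are 10 ug/mL final.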
JMJD2A Tudor inh: blocks the human JMJD2A Tudor domain; AID 504339; O75164; actives 4.4% (n = 390,000); Potency, µM (doses to about 114 µM), for inactives: at the highest dose activity change, negative = inhibition, hits mostly inhibitors; AlphaScreen JMJD2A-Tudor / H3K4me3 peptide binding; note: % is set by controls: 0 for no effect and ±100 for the full control effect; nearly all actives have a fitted effect of over 50% in size
Sfp inh: blocks B. subtilis Sfp PPTase activity | Q9F4F7 | Biochemical Sfp PPTase activity, qHTS | Potency, µM, for inactives: largest response in the series, negative = inhibition, actives largely listed as inhibitors | actives 3.5% (n = 310,000) | AID 1490;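 note: the enzyme is Sfp with the accession as filed and its product quenches rhodamine fluorescence; 0% = enzyme reaction without inhibitor and -100% = no enzyme wells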
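Step 1, compound plus 15 nM Sfp-PPTase, 15 min, room temperature. Step 2, add rhodamine-CoA (5 uM) and BHQ-2-YbbR (12.5 uM). Step 3, read 525/598 nm fluorescence at 0 and 30 min.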
G9a inh: inhibitors of human histone lysine methyltransferase G9a; G9a H3K9 monomethylation, AlphaScreen, 2 h; Q96KQ7; Potency, µM (top dose mostly 102 µM), for the others: top-dose activity, negative = inhibition, usual class: inhibitors; AID 504332; actives 8.8% (n = 350,000); note: % is set by controls: 0 for no effect and ±100 for the full control effect; nearly all actives have a fitted effect of over 75% in size
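Quantitative HTS format: methyltransferase activity on a biotin-tagged H3K9 peptide is measured by AlphaScreen, using a rabbit anti-monomethyl-H3K9 antibody with streptavidin donor and anti-IgG acceptor beads. Final levels are 20 nM enzyme, 500 nM peptide, 20 uM SAM; 2 h RT.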
* marks the source's active call; other numbers are inactive results; ? = inconclusive; nt = not tested or not shown; [ ] = remark or other dose. Sampled rows, rich in hits. Any-hit rate of the full collection: about 12%. Calls come from the whole dose curve; as a rule, active = well fitted curve in the direction sought with a large enough effect; inconclusive = small, poorly fitted or top-dose-only effect, or another doubt; inactive = no such curve, though single readings can be large; an effect the other way counts as inactive or inconclusive. Potency is the fitted concentration of half-maximal effect.

SMILES | HP1b binding inh | BAZ2B inh | JMJD2A Tudor inh | Sfp inh | G9a inh
CSc1ccc(/C=N/NC(=O)CN2CCN(Cc3ccc(Cl)cc3)CC2)cc1 | ? | 19.3% | -21.3%[57.1 µM] | 0.4% | -6.7%[59 µM]
Nc1nc(C23CC4CC(CC(Cl)(C4)C2)C3)cs1 | 9.2% | 70.8µM* | -26.1% | 5.9% | 5.6%[59 µM]
O=C(c1cnccn1)N1CCc2ccccc21 | -1.0% | ? | 79.4µM* | -9.6% | 13.3%[59 µM]
C(=N\N1CCN(Cc2cccc3ccccc23)CC1)/c1cccnc1 | -41.8% | 39.8µM* | 44.7µM* | -9.2% | 50.1µM*
CCOc1cc(CNCc2ccccn2)cc(Cl)c1OC | 25.7% | 56.2µM* | 44.7µM* | 5.4% | ?
CC(=O)Nc1ccc(S(=O)(=O)NCCSCc2ccco2)cc1 | 5.6% | -14.8% | -27.0% | 31.6µM* | ?
CC(C)CN1CN(S(=O)(=O)c2cccs2)c2nc3ccccc3nc21 | nt | -25.0% | nt | -20.9% | 44.7µM*
Cc1ccc(Nc2nc(N)c([N+](=O)[O-])c(NCc3ccccc3)n2)cc1 | 2.5% | -11.9% | -13.5% | 6.2% | 3.9%
COc1ccc(C(=O)N/C(=C\c2cn(C)c3ccccc23)C(=O)N2CCN(C)CC2)cc1 | 41.3% | -38.4% | -29.8% | -4.6% | 44.7µM*
O=C(C[n+]1ccccc1)N/N=C/c1cc(Br)ccc1O | 37.6% | 10µM* | 22.4µM* | 17.1% | -0.4%
CCCOc1ccc(C(=O)N(Cc2cccs2)C2CCS(=O)(=O)C2)cc1 (centres undefined) | 13.9% | -0.1% | 2.1% | 5.3% | ?
O=C(O)/C=C/c1nc(-c2ccccc2)n2ccccc12 | 5.6% | 44.7µM* | -28.4% | 10.6% | 11.2µM*
Cc1onc(C(=O)NC2CCCCC2)c1[N+](=O)[O-] | 55.4% | -2.9% | -15.7% | 5.9% | 11.7%
Cc1cc(C)c(C)c(S(=O)(=O)N2CCC(C(=O)N3CCN(c4ccc(F)cc4)CC3)CC2)c1C | 5.5%[57 µM] | nt | -20.7% | nt | nt
Cc1cccc(Cn2c(N3CCN(C)CC3)nc3c2c(=O)n(C)c(=O)n3C)c1 | 16.6% | -36.7% | -12.9% | 8.4% | 20µM*
COc1ccc(C2C3=C(CCCC3=O)Nc3nc(-c4cc(OC)c(OC)c(OC)c4)nn32)cc1OC (centres undefined) | 4.4% | -8.1% | -13.3% | -4.8% | 39.8µM*
CCc1ccc(S(=O)(=O)c2nnn3c2nc(N(CC)Cc2ccccc2)c2cc(Cl)ccc23)cc1 | 40.6% | 12.4% | 3.3% | nt | 7.5%[59 µM]
O=C(Oc1cccc([N+](=O)[O-])c1)c1ccc2c(=O)n3c(nc2c1)CCC3 | -10.8% | 50.1µM* | ? | nt | 6.9%[12.7 µM]
S=C(Nc1ccccc1)N(Cc1ccccc1)Cc1ccncc1 | 39.5% | -12.1% | -6.4% | 8.4% | -7.5%[59 µM]
CC(C)C(C)(C#N)NC(=O)CSc1nc2scc(-c3ccco3)c2c(=O)n1-c1ccccc1 (centres undefined) | 50.4% | -11.5% | -3.1%[11.4 µM] | 7.94µM* | 44.7µM*
NNC(=O)C(=O)Nc1ccc(O)cc1 | 26.1% | -3.3% | 3.7% | 6.8% | 15.8µM*
Cn1c(N2CCN(c3ccccn3)CC2)nc2c1c(=O)n(Cc1ccc(Cl)cc1)c(=O)n2C | -10.8% | ? | ? | -6.4% | 39.8µM*
Cc1ccc(Cl)cc1NC(=O)N(C)CCO | 31.5% | 2.9% | -6.5% | ? | -4.6%
COc1cc(OC)c(OC)cc1CN1CCN(C(=O)CC(C)C)CC1 | ? | ? | 1.58µM* | 8.9% | 17.8µM*
COCCNS(=O)(=O)c1cc(C)c(C)cc1C | 30.3% | 3.9% | -7.1% | 12.1% | -7.1%[59 µM]
SMILES | HP1b binding inh | BAZ2B inh | JMJD2A Tudor inh | Sfp inh | G9a inh
OCCN(CCO)c1nc(N2CCCCC2)c2nc(N(CCO)CCO)nc(N3CCCCC3)c2n1 | 22.4% | ? | -24.1% | -25.6% | 22.4µM*
CN1CCN(C(=O)c2ccc3c(c2)N(Cc2ccc(Cl)cc2)C(=O)c2ccccc2S3=O)CC1 (centres undefined) | 98.5% | 10.8% | -11.3% | -0.7% | 79.4µM*
CC(C)CC(NC(=O)CNC(=O)C1O[C@@H]2OC(C)(C)O[C@@H]2[C@H]2OC(C)(C)O[C@@H]12)C(=O)O (some centres undefined) | 34.4% | -18.6% | -13.1% | -12.6% | -8.5%[59 µM]
O=C(CSc1nc2c(cnn2-c2ccc(F)cc2)c(=O)[nH]1)N1N=C(c2cccs2)CC1c1ccc(F)cc1 (centres undefined) | nt | 1.26µM* | nt | 10.3% | 31.6µM*
O=C(Oc1c(CN2CCOCC2)cc(Cl)c2cccnc12)c1ccccc1 | 30.5% | 25.1µM* | ? | -6.3% | 12.0%[59 µM]
COc1cc2c(C#N)c(N3CCCC3)nc(N)c2c(N)n1 | 39.2% | 15.1% | -30.2% | 3.98µM* | 11.2%
COc1ccc(NC2CCCN(C(=O)COc3ccc(Cl)cc3C)C2)cc1OC (centres undefined) | -38.4% | ? | ? | 6.0% | 50.1µM*
Cc1c(C)n(CCCN(C)C)c2ncnc(NCc3ccccc3)c12 | -7.8% | -21.0% | ? | 0.6% | 79.4µM*
CC(=O)c1cccc(N2Cc3ccccc3C2=NC(=O)CCl)c1 | 2.5% | -35.4% | 35.5µM* | ? | 31.6µM*
O=C(/C=C\c1ccco1)Oc1cccc2cccnc12 | -12.0% | 31.6µM* | ? | ? | -46.6%
CC(CNC(=O)c1csc2c1CCCCC2)c1ccccc1 (centres undefined) | 67.8% | 0.5% | 13.5% | nt | 20.4%[59 µM]
Cc1ccc(-n2c([S-])c(C(=O)Nc3ccc(OC(F)F)cc3)[n+]3ccc(C(=O)NCCO)cc23)cc1C | 10.1% | -37.4% | -10.3% | ? | 10µM*
COc1ccccc1C(=O)NC(=S)/C=C1/N(C)c2ccccc2C1(C)C | -85.0% | 11.2µM* | 15.8µM* | ? | 10µM*
O=C(CCCCCBr)N1CCC(CC2CC(c3ccc(Cl)cc3)=NO2)(C(=O)NCC2CCCCC2)CC1 (centres undefined) | 42.6% | -27.2% | -12.5% | 2.7% | ?
O=C(O)c1cc(S(=O)(=O)NC23CC4CC(CC(C4)C2)C3)ccc1Cl | 22.3% | 2.8% | -7.7% | 20.2% | 19.1%[2.33 µM]
CC(=O)Nc1nonc1-c1nnc(SCC(=O)Nc2ccccc2Cl)n1C | 8.0% | 1.8% | -10.6% | nt | 5.4%[59 µM]
CN1CCN(c2ncnc3ccc(-c4ccoc4)cc23)CC1 | nt | nt | nt | 17.3% | 2.7%[0.501 µM]
CN(CC(=O)Nc1ccc(F)c(F)c1F)C(=O)CCc1nc2sc3c(c2c(=O)[nH]1)CCCC3 | -6.7% | 50.1µM* | -35.7% | nt | 50.1µM*
O=C(c1nc2ccc(Cl)cn2c1CN1CCCC1)N1CCc2ccccc2C1 | 9.4% | ? | ? | -3.8% | 79.4µM*
CCOC(=O)CSC1=C(C#N)C(c2ccc(C)s2)CC(=O)N1 (centres undefined) | 34.5% | 3.8% | -14.0% | 12.0% | ?
